According to PMC7862700, “An all-to-all approach to the identification of sequence-specific readers for epigenetic DNA modifications on cytosine”:

Legend:
Assay in all cases: DAPPL (digital affinity profiling via proximity ligation, sequencing); 10 mM Tris-HCl pH 7.5, 50 mM NaCl, 1 mM DTT, 4% glycerol, room temperature, 30 min; GST-TFs on glutathione beads, 16-mer random dsDNA library, 0.1% formaldehyde crosslink after washing; high values mean tight binding
FLI1 = target: T1, FLI1 (Homo sapiens, UniProt Q01543 1-452); details: protein: recombinant; tags: N-terminal GST; dsDNA, one strand shown
T1 sequence: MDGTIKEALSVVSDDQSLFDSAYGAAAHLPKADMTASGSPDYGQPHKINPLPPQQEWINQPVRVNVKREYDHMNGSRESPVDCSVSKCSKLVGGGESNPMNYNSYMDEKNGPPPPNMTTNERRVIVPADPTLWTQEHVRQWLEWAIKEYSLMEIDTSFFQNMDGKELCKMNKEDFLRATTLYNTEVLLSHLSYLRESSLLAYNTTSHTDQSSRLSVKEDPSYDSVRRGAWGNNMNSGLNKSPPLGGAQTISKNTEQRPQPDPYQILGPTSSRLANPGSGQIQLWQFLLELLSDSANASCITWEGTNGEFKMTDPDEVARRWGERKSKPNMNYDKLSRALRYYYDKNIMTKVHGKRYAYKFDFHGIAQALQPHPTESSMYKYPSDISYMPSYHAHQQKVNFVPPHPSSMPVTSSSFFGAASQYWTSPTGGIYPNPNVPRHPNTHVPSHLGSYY
Method in brief: (§1)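 A tag-only sample was pooled with DNA-barcoded human transcription factors that had been expressed in yeast as GST fusions and captured on glutathione beads. The pools were incubated for 30 min at room temperature with 200 nmole of a random double-stranded 16-mer DNA library in Tris/NaCl/DTT/glycerol buffer, then washed, crosslinked with 0.1% formaldehyde, proximity-ligated (BsaI/T4 ligase, 1 h, 37 °C), PCR-amplified and sequenced on an Illumina NextSeq500. Binding signal is each hexamer's read frequency for a factor divided by its frequency for the tag-only sample.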

ELK1 = target: T2, ELK1 (Homo sapiens, UniProt P19419 1-428); details: protein: recombinant; tags: N-terminal GST; dsDNA, one strand shown
T2 sequence: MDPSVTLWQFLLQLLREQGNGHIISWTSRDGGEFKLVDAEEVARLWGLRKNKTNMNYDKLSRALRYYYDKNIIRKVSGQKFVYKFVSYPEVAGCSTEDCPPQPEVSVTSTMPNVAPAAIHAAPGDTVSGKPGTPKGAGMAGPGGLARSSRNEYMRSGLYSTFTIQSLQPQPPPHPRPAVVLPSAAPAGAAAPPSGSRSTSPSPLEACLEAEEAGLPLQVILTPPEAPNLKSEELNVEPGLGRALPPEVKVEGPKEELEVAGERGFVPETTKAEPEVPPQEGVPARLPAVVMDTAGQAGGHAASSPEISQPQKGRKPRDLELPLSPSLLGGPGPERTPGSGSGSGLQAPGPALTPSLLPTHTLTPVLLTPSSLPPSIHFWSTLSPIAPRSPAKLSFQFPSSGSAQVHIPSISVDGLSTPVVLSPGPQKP
Method in brief: as §1

GABPA = target: T3, GABPA (Homo sapiens, UniProt Q06546 1-454); details: protein: recombinant; tags: N-terminal GST; dsDNA, one strand shown
T3 sequence: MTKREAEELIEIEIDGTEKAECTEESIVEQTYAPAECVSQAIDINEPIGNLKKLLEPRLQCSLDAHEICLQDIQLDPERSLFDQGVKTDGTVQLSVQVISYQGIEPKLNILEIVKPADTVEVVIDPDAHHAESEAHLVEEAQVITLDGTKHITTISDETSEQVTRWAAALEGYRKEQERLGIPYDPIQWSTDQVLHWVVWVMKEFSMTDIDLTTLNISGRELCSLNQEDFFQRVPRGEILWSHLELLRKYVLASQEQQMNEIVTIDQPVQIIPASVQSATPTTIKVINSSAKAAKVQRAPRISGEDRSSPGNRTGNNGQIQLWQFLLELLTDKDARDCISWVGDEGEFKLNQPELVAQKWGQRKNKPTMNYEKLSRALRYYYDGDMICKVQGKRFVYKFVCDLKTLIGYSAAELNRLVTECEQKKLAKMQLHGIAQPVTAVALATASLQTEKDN
Method in brief: as §1

ERG = target: T4, ERG (Homo sapiens, UniProt P11308 1-479); details: protein: recombinant; tags: N-terminal GST; dsDNA, one strand shown
T4 sequence: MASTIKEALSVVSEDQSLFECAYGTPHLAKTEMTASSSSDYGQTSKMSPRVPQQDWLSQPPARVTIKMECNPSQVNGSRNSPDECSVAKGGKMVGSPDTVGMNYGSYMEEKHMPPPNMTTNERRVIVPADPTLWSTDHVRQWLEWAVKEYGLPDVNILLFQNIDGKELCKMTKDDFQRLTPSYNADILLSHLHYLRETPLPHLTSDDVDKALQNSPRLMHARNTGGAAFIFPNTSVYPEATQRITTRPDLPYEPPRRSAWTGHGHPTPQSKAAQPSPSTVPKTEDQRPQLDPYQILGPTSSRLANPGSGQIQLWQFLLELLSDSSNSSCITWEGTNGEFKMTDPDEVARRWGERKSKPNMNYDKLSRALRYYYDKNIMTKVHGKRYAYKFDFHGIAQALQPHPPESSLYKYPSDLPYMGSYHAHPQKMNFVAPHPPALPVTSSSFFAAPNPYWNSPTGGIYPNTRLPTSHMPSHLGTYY
Method in brief: as §1

ELF1 = ELF1 (Homo sapiens, UniProt P32519 1-619); details: protein: recombinant; tags: N-terminal GST; dsDNA, one strand shown
Chain of ELF1 (P32519 whole entry): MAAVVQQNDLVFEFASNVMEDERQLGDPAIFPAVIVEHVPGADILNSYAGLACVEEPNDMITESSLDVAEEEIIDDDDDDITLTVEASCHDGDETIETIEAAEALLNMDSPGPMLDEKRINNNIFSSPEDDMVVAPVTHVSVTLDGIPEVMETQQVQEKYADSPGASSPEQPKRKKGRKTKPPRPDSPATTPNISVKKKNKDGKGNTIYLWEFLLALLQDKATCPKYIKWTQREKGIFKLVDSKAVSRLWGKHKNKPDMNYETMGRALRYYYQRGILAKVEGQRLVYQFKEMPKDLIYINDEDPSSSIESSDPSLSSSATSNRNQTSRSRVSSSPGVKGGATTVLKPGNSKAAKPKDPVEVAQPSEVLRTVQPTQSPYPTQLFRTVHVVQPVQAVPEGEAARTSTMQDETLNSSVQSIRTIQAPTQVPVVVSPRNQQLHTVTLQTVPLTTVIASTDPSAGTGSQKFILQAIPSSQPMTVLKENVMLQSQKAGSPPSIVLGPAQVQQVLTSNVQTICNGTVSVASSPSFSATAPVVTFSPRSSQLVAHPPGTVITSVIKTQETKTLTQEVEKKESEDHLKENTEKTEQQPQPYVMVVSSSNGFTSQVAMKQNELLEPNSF
Method in brief: as §1

EHF = target: T5, EHF (Homo sapiens, UniProt Q9NZC4 1-300); details: protein: recombinant; tags: N-terminal GST; dsDNA, one strand shown
T5 sequence: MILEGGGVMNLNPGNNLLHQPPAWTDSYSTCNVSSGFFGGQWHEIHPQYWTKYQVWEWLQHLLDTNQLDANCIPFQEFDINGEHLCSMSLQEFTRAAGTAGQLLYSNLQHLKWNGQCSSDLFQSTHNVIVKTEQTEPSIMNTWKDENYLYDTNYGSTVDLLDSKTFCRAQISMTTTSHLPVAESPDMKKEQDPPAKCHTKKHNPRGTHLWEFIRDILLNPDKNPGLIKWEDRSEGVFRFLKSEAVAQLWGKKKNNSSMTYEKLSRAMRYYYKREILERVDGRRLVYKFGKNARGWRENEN
Method in brief: as §1

SPI1 = SPI1 (Homo sapiens, UniProt P17947 1-270); details: protein: recombinant; tags: N-terminal GST; dsDNA, one strand shown
Method in brief: as §1

SPIB = SPIB (Homo sapiens, UniProt Q01892 1-262); details: protein: recombinant; tags: N-terminal GST; dsDNA, one strand shown
Chain of SPIB (Q01892 whole entry): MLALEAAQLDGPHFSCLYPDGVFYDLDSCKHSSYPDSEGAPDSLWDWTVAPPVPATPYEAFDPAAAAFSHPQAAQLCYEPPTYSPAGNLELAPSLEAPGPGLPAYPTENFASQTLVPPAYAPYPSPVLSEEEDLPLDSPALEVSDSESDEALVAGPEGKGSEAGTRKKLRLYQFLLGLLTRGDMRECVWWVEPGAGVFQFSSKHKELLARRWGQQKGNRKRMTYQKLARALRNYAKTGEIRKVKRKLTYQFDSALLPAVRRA
Method in brief: as §1

ELK3 = target: T6, ELK3 (Homo sapiens, UniProt P41970 1-407); details: protein: recombinant; tags: N-terminal GST; dsDNA, one strand shown
T6 sequence: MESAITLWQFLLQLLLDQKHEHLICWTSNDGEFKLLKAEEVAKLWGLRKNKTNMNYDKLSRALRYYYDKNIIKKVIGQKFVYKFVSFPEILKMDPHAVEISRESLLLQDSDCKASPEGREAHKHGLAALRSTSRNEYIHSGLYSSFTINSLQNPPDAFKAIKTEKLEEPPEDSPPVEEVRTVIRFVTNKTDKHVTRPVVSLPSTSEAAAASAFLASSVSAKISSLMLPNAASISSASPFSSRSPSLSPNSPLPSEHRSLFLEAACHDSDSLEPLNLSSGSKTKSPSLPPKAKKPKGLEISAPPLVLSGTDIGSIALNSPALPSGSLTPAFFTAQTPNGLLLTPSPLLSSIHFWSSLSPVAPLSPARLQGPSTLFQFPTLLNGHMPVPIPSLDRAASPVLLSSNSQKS
Method in brief: as §1

FEV = target: T7, FEV (Homo sapiens, UniProt Q99581 1-238); details: protein: recombinant; tags: N-terminal GST; dsDNA, one strand shown
T7 sequence: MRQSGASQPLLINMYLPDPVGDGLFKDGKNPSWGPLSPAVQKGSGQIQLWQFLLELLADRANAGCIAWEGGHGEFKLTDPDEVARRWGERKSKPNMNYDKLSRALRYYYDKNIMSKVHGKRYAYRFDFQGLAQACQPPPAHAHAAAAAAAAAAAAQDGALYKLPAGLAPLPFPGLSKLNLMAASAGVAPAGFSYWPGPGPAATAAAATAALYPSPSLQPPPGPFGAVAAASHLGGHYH
Method in brief: as §1

ETV5 = ETV5 (Homo sapiens, UniProt P41161 1-510); details: protein: recombinant; tags: N-terminal GST; dsDNA, one strand shown
Chain of ETV5 (P41161 whole entry): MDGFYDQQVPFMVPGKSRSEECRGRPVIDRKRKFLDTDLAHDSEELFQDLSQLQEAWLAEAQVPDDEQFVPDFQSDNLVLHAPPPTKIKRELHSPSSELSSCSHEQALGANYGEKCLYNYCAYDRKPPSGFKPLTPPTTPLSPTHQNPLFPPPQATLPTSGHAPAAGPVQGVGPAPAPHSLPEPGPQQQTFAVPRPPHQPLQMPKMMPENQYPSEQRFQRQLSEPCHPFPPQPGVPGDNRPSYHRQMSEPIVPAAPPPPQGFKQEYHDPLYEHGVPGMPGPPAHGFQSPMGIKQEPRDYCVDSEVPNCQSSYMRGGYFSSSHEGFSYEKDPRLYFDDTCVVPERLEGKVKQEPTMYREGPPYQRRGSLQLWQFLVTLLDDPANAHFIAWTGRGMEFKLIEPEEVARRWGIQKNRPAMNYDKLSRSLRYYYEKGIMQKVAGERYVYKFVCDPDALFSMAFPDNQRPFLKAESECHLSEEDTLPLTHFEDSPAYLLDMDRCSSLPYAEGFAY
Method in brief: as §1

HSF1 = HSF1 (Homo sapiens, UniProt Q00613 1-529); details: protein: recombinant; tags: N-terminal GST; chain copies: 3; dsDNA, one strand shown
Chain of HSF1 (Q00613 whole entry): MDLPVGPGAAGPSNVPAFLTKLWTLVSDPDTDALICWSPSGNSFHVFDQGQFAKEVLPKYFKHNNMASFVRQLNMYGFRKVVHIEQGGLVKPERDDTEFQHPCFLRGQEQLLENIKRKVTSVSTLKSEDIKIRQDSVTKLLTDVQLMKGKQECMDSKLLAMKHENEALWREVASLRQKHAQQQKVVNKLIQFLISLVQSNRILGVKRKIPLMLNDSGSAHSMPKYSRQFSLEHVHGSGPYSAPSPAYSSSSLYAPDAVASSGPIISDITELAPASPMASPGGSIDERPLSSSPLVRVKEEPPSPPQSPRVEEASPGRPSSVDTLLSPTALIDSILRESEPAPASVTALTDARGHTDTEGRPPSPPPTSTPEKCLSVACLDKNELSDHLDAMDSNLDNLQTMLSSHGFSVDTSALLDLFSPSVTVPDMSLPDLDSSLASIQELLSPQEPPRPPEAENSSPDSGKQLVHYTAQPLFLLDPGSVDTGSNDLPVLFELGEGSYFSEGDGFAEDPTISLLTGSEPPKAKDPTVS
Method in brief: as §1

SPIC = target: T8, SPIC (Homo sapiens, UniProt Q8N5J4 1-248); details: protein: recombinant; tags: N-terminal GST; dsDNA, one strand shown
T8 sequence: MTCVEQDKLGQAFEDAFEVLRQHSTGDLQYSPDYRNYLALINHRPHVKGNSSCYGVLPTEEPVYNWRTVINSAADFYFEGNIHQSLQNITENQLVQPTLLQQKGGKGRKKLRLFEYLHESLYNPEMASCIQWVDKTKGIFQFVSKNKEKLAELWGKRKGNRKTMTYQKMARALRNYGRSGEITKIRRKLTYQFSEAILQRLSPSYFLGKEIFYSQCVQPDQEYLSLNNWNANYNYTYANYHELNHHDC
Method in brief: as §1

ELF4 = ELF4 (Homo sapiens, UniProt Q99607 1-663); details: protein: recombinant; tags: N-terminal GST; dsDNA, one strand shown
Chain of ELF4 (Q99607 whole entry): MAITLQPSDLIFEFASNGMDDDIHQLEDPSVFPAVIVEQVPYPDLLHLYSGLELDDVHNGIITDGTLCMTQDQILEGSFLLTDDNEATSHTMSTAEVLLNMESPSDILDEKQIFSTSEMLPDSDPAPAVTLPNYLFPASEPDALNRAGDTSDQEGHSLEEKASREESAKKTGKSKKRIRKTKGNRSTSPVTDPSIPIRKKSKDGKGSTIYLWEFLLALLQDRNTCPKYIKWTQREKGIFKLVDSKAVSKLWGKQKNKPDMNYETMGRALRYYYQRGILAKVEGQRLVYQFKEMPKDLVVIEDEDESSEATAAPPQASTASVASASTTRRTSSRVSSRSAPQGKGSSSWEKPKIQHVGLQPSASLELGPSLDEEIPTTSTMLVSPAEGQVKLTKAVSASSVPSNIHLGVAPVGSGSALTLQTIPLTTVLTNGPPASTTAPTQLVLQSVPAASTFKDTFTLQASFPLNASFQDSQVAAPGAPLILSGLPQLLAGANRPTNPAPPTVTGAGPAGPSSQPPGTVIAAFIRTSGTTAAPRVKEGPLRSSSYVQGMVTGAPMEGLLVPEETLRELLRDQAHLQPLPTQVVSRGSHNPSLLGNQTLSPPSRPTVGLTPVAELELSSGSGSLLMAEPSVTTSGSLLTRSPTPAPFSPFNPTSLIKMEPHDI
Method in brief: as §1

ELK4 = target: T9, ELK4 (Homo sapiens, UniProt P28324-2 1-405); details: protein: recombinant; tags: N-terminal GST; dsDNA, one strand shown
T9 sequence: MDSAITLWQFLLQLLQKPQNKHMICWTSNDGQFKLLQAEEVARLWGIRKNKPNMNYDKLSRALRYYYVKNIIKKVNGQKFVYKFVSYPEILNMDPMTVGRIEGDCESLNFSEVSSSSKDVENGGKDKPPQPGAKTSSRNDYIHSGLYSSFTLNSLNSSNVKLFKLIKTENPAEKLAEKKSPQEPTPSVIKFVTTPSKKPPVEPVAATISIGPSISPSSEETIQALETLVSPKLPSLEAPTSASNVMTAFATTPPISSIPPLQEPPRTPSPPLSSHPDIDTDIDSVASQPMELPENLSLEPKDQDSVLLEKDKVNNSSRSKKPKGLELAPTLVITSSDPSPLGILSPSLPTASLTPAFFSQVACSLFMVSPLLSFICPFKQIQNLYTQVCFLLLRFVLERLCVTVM
Method in brief: as §1

ETV2 = target: T10, ETV2 (Homo sapiens, UniProt O00321 1-342); details: protein: recombinant; tags: N-terminal GST; dsDNA, one strand shown
T10 sequence: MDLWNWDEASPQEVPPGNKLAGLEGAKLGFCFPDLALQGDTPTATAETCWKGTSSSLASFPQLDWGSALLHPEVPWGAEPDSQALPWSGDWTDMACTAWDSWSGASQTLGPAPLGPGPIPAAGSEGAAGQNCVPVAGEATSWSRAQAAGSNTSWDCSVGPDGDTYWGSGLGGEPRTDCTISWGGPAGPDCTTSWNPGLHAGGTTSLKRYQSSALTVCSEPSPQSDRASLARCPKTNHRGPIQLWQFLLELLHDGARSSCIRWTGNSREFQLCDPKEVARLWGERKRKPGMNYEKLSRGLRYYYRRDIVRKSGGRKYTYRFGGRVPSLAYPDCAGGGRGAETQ
Method in brief: as §1

ELF3 = target: T11, ELF3 (Homo sapiens, UniProt P78545 1-371); details: protein: recombinant; tags: N-terminal GST; dsDNA, one strand shown
T11 sequence: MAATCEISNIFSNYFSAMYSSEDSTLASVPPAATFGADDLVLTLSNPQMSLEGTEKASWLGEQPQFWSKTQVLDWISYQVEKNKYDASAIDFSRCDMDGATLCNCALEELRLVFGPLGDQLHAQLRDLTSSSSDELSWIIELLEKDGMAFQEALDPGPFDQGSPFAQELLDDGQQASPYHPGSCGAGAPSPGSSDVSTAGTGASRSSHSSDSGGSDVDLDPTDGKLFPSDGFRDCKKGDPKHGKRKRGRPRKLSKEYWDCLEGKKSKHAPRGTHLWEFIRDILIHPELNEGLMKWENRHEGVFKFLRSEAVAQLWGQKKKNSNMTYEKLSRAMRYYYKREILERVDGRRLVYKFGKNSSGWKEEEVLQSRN
Method in brief: as §1

CRX = CRX (Homo sapiens, UniProt O43186 1-299); details: protein: recombinant; tags: N-terminal GST; dsDNA, one strand shown
Chain of CRX (O43186 whole entry): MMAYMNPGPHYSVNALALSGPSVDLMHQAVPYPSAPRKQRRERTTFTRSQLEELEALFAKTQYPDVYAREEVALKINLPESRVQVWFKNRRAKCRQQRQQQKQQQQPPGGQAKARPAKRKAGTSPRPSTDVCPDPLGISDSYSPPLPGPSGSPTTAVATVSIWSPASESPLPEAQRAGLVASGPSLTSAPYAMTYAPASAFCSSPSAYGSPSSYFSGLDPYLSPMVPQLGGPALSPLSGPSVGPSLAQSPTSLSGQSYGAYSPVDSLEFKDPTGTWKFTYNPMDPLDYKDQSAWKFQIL
Method in brief: as §1

ETV1 = ETV1 (Homo sapiens, UniProt P50549 1-477); details: protein: recombinant; tags: N-terminal GST; dsDNA, one strand shown
Chain of ETV1 (P50549 whole entry): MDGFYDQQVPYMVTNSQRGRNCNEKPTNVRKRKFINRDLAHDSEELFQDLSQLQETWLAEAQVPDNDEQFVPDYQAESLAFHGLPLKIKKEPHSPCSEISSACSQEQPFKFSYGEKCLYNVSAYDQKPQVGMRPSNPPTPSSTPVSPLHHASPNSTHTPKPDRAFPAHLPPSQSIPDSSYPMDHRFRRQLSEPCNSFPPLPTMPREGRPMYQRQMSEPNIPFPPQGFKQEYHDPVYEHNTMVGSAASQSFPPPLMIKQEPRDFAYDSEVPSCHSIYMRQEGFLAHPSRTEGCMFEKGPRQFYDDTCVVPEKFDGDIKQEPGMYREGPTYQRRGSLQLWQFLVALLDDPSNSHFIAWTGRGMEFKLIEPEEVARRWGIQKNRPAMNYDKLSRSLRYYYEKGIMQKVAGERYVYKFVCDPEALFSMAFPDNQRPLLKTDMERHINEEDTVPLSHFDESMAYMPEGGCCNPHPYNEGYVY
Method in brief: as §1

ATAATC
binding signal (FLI1): 1.17 fold enrichment (6-mer frequency, TF over GST control)
binding signal (ELK1): 1.16 fold enrichment (6-mer frequency, TF over GST control)
binding signal (GABPA): 1.14 fold enrichment (6-mer frequency, TF over GST control)
binding signal (ERG): 1.13 fold enrichment (6-mer frequency, TF over GST control)
binding signal (ELF1): 1.07 fold enrichment (6-mer frequency, TF over GST control)
binding signal (EHF): 1.14 fold enrichment (6-mer frequency, TF over GST control)
binding signal (SPI1): 1.1 fold enrichment (6-mer frequency, TF over GST control)
binding signal (SPIB): 1.08 fold enrichment (6-mer frequency, TF over GST control)
binding signal (ELK3): 1.17 fold enrichment (6-mer frequency, TF over GST control)
binding signal (FEV): 1.1 fold enrichment (6-mer frequency, TF over GST control)
binding signal (ETV5): 1.17 fold enrichment (6-mer frequency, TF over GST control)
binding signal (HSF1): 2.86 fold enrichment (6-mer frequency, TF over GST control)
binding signal (SPIC): 1.16 fold enrichment (6-mer frequency, TF over GST control)
binding signal (ELF4): 1.13 fold enrichment (6-mer frequency, TF over GST control)
binding signal (ELK4): 1.13 fold enrichment (6-mer frequency, TF over GST control)
binding signal (ETV2): 1.21 fold enrichment (6-mer frequency, TF over GST control)
binding signal (ELF3): 1.15 fold enrichment (6-mer frequency, TF over GST control)
binding signal (CRX): 4.71 fold enrichment (6-mer frequency, TF over GST control)
binding signal (ETV1): 1.12 fold enrichment (6-mer frequency, TF over GST control)
